Data from PubChem BioAssay (NCATS).
Values joined by “and” are separate entries in the source; they are usually repeats but may differ in a detail not shown here. Identical values can stand only once. Results filed as inconclusive are left out. Active and inactive are the calls of the source. Unless noted, calls come from the whole dose curve; as a rule, active = well fitted curve in the direction sought with a large enough effect; inconclusive = small, poorly fitted or top-dose-only effect, or another doubt; inactive = no such curve, though single readings can be large; an effect the other way counts as inactive or inconclusive.

Assays:
[1] = qHTS to identify inhibitors of the type 1 interferon - major histocompatibility complex class I in skeletal muscle: primary screen against the NCATS LOPAC collection (AID 1347405);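 note: lytic HiBiT luminescence reporting HLA-B protein level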; note: potency is the fitted concentration of half-maximal effect
Method in brief: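 Luminescence from HiBiT fused to endogenous HLA-B in CRISPR-engineered human myoblasts served as the read-out. Cells received 4.0 ng/ml IFN-beta plus compound (seven concentrations, 1:4.3 steps, highest 46 uM final) for 24 hrs before lytic detection.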

[2] = qHTS to identify inhibitors of the type 1 interferon - major histocompatibility complex class I in skeletal muscle: primary screen against the NCATS Pharmaceutical Collection (AID 1347407);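 note: luminescence of HiBiT knocked into endogenous HLA-B as interferon-induced MHC class I level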; note: potency is the fitted concentration of half-maximal effect
Method in brief: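 Compounds […] were added to CRISPR-engineered HLA-B-HiBiT C25cl48 human myoblasts with 4.0 ng/ml IFN-beta. After 24 hrs at 37 C, cells were lysed and HiBiT luminescence measured.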

[3] = qHTS for inhibitors of adenylyl cyclases using a fission yeast platform: a pilot screen against the NCATS LOPAC library (AID 1347410);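 note: plate controls were DMSO vehicle for no effect and DPI positive control for full effect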
Method in brief: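 GFP from fbp1-GFP reporter, read by Acumen laser cytometry, indicates AC inhibition in fission yeast expressing AC9, GNAS and PDE4D2. Cells grown 18 h in the dark at 30C with compounds, final up to 57 uM.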

[4] = target: Protein phosphatase 1D (Homo sapiens) (UniProt O15297); experiment: RapidFire Mass Spectrometry qHTS Assay for Modulators of WT P53-Induced Phosphatase 1 (WIP1) (AID 1347424);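 note: amount of dephosphorylated VEPPL-S-QETFS peptide product formed by WIP1; series mostly up to about 63 µM; plate controls were DMSO wells for no effect and GSK830371 inhibitor control at 10 µM for full effect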
Chain of Protein phosphatase 1D (Homo sapiens) (O15297 whole entry, looked up): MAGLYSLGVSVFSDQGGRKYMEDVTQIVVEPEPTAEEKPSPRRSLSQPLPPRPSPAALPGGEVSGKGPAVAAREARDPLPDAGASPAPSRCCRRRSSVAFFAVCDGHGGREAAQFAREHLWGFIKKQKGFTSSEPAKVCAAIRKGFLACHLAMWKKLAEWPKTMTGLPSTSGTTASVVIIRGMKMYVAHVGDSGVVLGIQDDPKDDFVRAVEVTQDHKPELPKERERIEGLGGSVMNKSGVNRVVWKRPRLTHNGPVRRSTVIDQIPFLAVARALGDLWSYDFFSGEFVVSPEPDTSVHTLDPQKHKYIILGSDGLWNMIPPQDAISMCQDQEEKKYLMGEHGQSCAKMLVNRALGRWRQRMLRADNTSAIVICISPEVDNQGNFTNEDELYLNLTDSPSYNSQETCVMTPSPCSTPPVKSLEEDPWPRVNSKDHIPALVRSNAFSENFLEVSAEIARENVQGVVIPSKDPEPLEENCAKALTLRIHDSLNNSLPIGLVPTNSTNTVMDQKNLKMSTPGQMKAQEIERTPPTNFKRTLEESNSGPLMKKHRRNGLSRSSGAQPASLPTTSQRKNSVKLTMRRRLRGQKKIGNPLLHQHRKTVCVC
Method in brief: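 10 nM WIP1 + cpd, 1 h RT; + 2 uM VEPPL-pS-QETFS, 5 min RT; stop 0.5% formic acid; labelled product standard 1 uM; RapidFire MS. Buffer 50 mM Tris pH 7.5, 30 mM MgCl2, 1 mM TCEP.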

[5] = target: Protein phosphatase 1D (Homo sapiens) (UniProt O15297); experiment: Rhodamine-PBP qHTS Assay for Modulators of WT P53-Induced Phosphatase 1 (WIP1) (AID 1347425); note: % of control where 0% means no effect
Method in brief: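 WIP1 (5 nM final) was preincubated with compound for 1 hour at room temperature. It then dephosphorylated 10 uM VEPPL-pS-QETFS peptide in Tris-HCl pH 7.5 with 30 mM MgCl2. Released Pi was detected by 10 uM Rh-PBP fluorescence (ex 525/em 598 nm) read at 1-min intervals for 11 min, as delta f1 - f0.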

[6] = Validation qHTS assay for inhibitors of Activation Induced Cytidine Deaminase (AID): UDG Counterscreen signal (AID 1347427); note: 0% is about no effect
Method in brief: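 Counterscreen read of UDG activity (2 U/mL, 4/3x) in the FRET deamination format with AID (1 uM, 4/3x), DJC20/DJC23 substrates (250 nM, 4x), 4 h at room temperature. NaOH stop, fluorescence at 560 ex/665 em.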

[7] = target: Single-stranded DNA cytosine deaminase (Homo sapiens) (UniProt Q9GZX7); experiment: Validation qHTS assay for inhibitors of Activation Induced Cytidine Deaminase (AID): AID signal (AID 1347429); note: potency is the fitted concentration of half-maximal effect
Chain of Single-stranded DNA cytosine deaminase (Homo sapiens) (Q9GZX7 whole entry, looked up): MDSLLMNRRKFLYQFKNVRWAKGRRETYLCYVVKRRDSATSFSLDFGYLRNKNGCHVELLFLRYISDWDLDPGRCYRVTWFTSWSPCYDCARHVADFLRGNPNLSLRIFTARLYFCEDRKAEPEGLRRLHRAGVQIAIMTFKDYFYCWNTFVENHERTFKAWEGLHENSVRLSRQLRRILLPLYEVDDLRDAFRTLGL
Method in brief: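 Fluorescence at 540 nm excitation and 590 nm emission reports ssDNA cytosine deamination by AID, with UDG in the same well. Compound-treated reactions ran 4 hr at room temperature with DJC20/DJC23 substrate, followed by 30 min NaOH treatment.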

[8] = Primary qHTS for inhibitors of La Crosse Virus (LACV) - induced cell death in SH-SY5Y cells (AID 1508616); note: potency is the fitted concentration of half-maximal effect
Method in brief: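 Protection against LACV-induced cell death is scored in SH-SY5Y cells exposed to compounds and virus (0.01 MOI) for 6 days. Data normalized to virus-infected DMSO wells and virus-free DMSO wells.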

[9] = target: Calcium and integrin-binding protein 1 (Homo sapiens) (UniProt Q99828); experiment: Validation qHTS for Identification of Calcium Integrin Binding protein 1 (CIB1) Competitor (AID 1508618); note: % is set by controls: 0 for no effect and ±100 for the full control effect
Chain of Calcium and integrin-binding protein 1 (Homo sapiens) (Q99828 whole entry, looked up): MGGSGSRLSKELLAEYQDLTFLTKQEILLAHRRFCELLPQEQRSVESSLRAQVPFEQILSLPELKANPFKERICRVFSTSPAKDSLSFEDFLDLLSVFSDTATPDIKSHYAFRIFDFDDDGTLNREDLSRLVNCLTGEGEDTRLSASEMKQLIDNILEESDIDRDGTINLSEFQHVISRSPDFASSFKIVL
Method in brief: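 Fluorescence polarization with 1 uM CIB1-GST and 100 nM FITC-alphaIIb peptide in HEPES pH 7.4, NaCl, 5 mM CaCl2, Tween20. Compounds at up to 114 uM final, preincubated with protein 15 min; read after 15 min more at RT.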

[10] = target: Calcium and integrin-binding protein 1 (Homo sapiens) (UniProt Q99828); experiment: Primary qHTS for Identification of Calcium Integrin Binding Protein 1 (CIB1) Competitor (AID 1508620);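 note: GST tagged CIB1 binding a fluorescein labelled alphaIIb integrin peptide tracer; top concentration of the series differs between compounds; % is set by controls: 0 for no effect and ±100 for the full control effect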
Method in brief: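 CIB1-GST (1 uM final) and compound incubated 15 min at room temperature before adding FITC-alphaIIb peptide tracer (100 nM final). Competition for binding read by fluorescence polarization (ex 480, em 540) after another 15 min at room temperature.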

[11] = Primary qHTS for small molecule stabilizers of the endoplasmic reticulum resident proteome: Secreted ER Calcium Modulated Protein (SERCaMP) assay (AID 1508630); note: % is set by controls: 0 for no effect and ±100 for the full control effect
Method in brief: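 GLuc-SERCaMP-expressing SH-SY5Y cells, pretreated 16 h with compound, are challenged with thapsigargin to empty ER calcium stores; after 4 h, coelenterazine is added directly to the medium and luminescence is imaged.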

[12] = A High-Content qHTS Against Drug Library for the Identification of Small Molecules that Inhibit DYT1 Early Onset Primary Dystonia-Associated Cell Pathology (AID 1645839; calls by dose curve; note: series mostly up to about 46 µM)
Method in brief: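 In this high-content image screen, delE TorsinA mislocalization in inducible Flp-In 293 cells is scored as %pathology, with cell count serving as the counterscreen. Compound exposure lasts 48 h under tetracycline induction in reduced-serum medium.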

Papain (Carica papaya) = Papain (Carica papaya) (UniProt P00784); experiment: Primary qHTS assay for inhibitors of the protease papain (AID 1645873);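 note: papain turnover of Z-FR-AMC read as the AMC fluorescence gain over 10 min; series mostly up to about 50 µM; % is set by controls: 0 for no effect and ±100 for the full control effect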
Chain of Papain (Carica papaya) (P00784 whole entry, looked up): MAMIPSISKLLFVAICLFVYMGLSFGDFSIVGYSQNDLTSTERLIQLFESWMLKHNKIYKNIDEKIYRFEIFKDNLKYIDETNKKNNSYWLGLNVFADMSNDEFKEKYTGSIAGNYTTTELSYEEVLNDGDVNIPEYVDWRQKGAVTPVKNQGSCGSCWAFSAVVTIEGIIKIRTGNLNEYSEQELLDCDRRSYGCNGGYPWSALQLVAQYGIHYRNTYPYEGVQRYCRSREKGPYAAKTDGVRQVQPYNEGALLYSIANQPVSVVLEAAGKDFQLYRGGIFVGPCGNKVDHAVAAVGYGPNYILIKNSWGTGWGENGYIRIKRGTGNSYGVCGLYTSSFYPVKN

[13] = target: Cytochrome P450 2C9 (Homo sapiens) (UniProt P11712); experiment: Cytochrome P450 family 2 subfamily C member 9 (CYP2C9) small molecule antagonists: luciferase biochemical (cell-free) qHTS assay (AID 1645842; active = well fitted curve in the direction sought with a large enough effect in the repeat runs; an effect the other way counts as inactive or inconclusive; note: nearly all actives have a fitted effect of over 55% in size; note: potency is the fitted concentration of half-maximal effect)
Chain of Cytochrome P450 2C9 (Homo sapiens) (P11712 whole entry, looked up): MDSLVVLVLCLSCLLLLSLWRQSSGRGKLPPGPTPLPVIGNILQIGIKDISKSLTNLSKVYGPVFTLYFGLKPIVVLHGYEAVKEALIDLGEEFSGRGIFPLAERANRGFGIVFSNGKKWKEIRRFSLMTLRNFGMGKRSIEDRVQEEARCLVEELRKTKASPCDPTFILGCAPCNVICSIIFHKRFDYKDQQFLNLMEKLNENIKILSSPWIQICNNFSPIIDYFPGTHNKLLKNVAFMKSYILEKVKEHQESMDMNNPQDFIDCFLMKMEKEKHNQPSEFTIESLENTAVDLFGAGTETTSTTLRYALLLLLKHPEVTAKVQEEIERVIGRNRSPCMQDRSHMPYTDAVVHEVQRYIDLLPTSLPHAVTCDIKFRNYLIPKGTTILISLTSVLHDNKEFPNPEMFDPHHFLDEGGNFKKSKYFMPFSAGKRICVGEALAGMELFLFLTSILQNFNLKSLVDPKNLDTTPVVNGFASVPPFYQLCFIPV
Method in brief: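 Luminescence, after 20 min with luciferin detection reagent, reflected CYP2C9 turnover during a 1 h NADPH-driven reaction at 37C. Enzyme-substrate mix contained 0.4% bovine serum albumin and was preincubated with compound 10 min at room temperature.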

[14] = target: Cytochrome P450 2D6 (Homo sapiens) (UniProt P10635); experiment: Cytochrome P450 family 2 subfamily D member 6 (CYP2D6) small molecule antagonists: luciferase biochemical (cell-free) qHTS assay (AID 1645840; active = well fitted curve in the direction sought with a large enough effect in the repeat runs; an effect the other way counts as inactive or inconclusive; note: nearly all actives have a fitted effect of over 55% in size; note: potency is the fitted concentration of half-maximal effect)
Chain of Cytochrome P450 2D6 (Homo sapiens) (P10635 whole entry, looked up): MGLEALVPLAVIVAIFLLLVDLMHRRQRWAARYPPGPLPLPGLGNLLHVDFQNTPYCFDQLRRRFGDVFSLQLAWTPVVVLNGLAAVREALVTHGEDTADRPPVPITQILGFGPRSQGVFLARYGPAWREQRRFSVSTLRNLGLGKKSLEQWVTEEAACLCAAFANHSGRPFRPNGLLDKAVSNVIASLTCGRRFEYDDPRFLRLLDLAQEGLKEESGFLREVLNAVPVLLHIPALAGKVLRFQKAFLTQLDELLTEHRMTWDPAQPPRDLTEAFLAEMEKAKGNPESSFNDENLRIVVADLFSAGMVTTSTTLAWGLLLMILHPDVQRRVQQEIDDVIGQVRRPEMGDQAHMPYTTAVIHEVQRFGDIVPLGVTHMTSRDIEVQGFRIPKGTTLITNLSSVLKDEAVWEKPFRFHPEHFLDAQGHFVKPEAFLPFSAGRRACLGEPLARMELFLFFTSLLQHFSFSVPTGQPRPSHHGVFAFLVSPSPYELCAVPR
Method in brief: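 P450-Glo luminescent screen: recombinant CYP2D6 enzyme–proluciferin substrate mix preincubated with compound 10 min at room temperature, then NADPH regeneration added for 1 h at room temperature. Detection reagent added for 20 min; luciferin light read as relative luminescence units.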

[15] = qHTS to identify inhibitors of the type 1 interferon - major histocompatibility complex class I in skeletal muscle: primary screen against the NCATS Mechanism Interrogation Plate v5.0 (MIPE) Libary (AID 1347411); note: nearly all actives have a fitted effect of over 65% in size; note: potency is the fitted concentration of half-maximal effect
Method in brief: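 Luminescence from HiBiT-tagged endogenous HLA-B*08:01 served as the MHC class I read-out. CRISPR-engineered C25cl48 human myoblasts received 4.0 ng/ml IFN-beta plus compound for 24 hrs, with an 11-point, 1:3 series topping at 46 uM final.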

[16] = Counterscreen qHTS for small molecule stabilizers of the endoplasmic reticulum resident proteome: GLuc-NoTag assay (AID 1508627);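 note: SH-SY5Y cells given compound then 100 nM thapsigargin to empty ER calcium; series mostly up to about 76 µM; 0% = thapsigargin alone and -100% = DMSO vehicle control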
Method in brief: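 Luminescence of Gaussia luciferase secreted into the medium (coelenterazine, 0.07x final, unlysed cells) was the read-out. Human SH-SY5Y neuroblastoma cells constitutively secreting untagged GLuc received compound for 19 h, then 100 nM thapsigargin for 4 h.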

[17] = Cell Viability qHTS for small molecule stabilizers of the endoplasmic reticulum resident proteome (AID 1508629); conditions: cell viability counter-screen, 100 nM thapsigargin for final 4 h
[18] = target: Cytochrome P450 3A4 (Homo sapiens) (UniProt P08684); experiment: Cytochrome P450 family 3 subfamily A member 4 (CYP3A4) small molecule antagonists: luciferase qHTS assay (AID 1645841; active = well fitted curve in the direction sought with a large enough effect in the repeat runs; an effect the other way counts as inactive or inconclusive; note: nearly all actives have a fitted effect of over 45% in size)
Chain of Cytochrome P450 3A4 (Homo sapiens) (P08684 whole entry, looked up): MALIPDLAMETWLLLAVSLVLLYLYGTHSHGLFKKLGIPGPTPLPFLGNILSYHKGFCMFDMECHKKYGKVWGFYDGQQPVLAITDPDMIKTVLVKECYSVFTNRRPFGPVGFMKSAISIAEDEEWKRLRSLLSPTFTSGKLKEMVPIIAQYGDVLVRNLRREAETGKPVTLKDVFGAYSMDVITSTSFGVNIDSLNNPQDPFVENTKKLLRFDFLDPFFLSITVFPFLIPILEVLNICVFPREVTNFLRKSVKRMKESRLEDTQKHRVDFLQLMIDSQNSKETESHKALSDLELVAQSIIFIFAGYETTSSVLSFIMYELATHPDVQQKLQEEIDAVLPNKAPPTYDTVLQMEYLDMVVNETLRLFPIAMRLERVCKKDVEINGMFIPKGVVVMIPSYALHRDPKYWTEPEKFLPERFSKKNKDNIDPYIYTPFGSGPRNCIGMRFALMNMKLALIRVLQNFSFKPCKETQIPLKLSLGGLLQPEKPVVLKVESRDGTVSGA
Method in brief: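 Luminescent CYP3A4 activity readout: compounds plus enzyme-substrate mix 10 min at room temperature, reaction started with NADPH regenerating system for 1 h, stopped with detection reagent, read after 20 min. Ketoconazole served as control.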

CC(=O)[C@@]1(O)CC[C@H]2[C@@H]3CCC4=CC(=O)CC[C@]4(C)[C@H]3CC[C@@]21C
inactive: Potency [1] | Potency [2] | outcome [3] | Potency [4] | outcome [5] | outcome [6] | Potency [7] | Potency [8] | outcome [9] | Potency [10] | Potency [11] | Potency [12] | Potency (Papain (Carica papaya))

CCN(CC)CCOCCOC(=O)C1(c2ccccc2)CCCC1
inactive: Potency [1] | Potency [2] | outcome [3] | Potency [4] | outcome [5] | outcome [6] | Potency [7] | Potency [8] | outcome [9] | Potency [10] | Potency [12] | Potency [13] | Potency (Papain (Carica papaya))

COc1ccc2c(c1OC)C(=O)O[C@@H]2[C@H]1c2c(cc3c(c2OC)OCO3)CCN1C
active: Potency [14] 4.9 µM | Potency [13] 0.11 µM
inactive: Potency [1] | Potency [2] | outcome [3] | Potency [4] | outcome [5] | outcome [6] | Potency [7] | Potency [8] | outcome [9] | Potency [10] | Potency [11] | Potency (Papain (Carica papaya))

Cc1scc2c1N(C(=O)CN1CCN(C)CC1)c1ccccc1NC2=O
inactive: Potency [1] | Potency [2] | outcome [3] | Potency [4] | outcome [5] | outcome [6] | Potency [7] | Potency [8] | outcome [9] | Potency [10] | Potency [11] | Potency [12] | Potency [14] | Potency [13] | Potency (Papain (Carica papaya))

CCCN(CCC)C(=O)C(CCC(=O)O)NC(=O)c1ccccc1 (centres undefined)
inactive: Potency [1] | Potency [2] | outcome [3] | Potency [15] | Potency [4] | outcome [5] | outcome [6] | Potency [7] | Potency [8] | outcome [9] | Potency [10] | Potency [11] | Potency [14] | Potency [13] | Potency (Papain (Carica papaya))

CN/C(=C\[N+](=O)[O-])NCCSCc1ccc(CN(C)C)o1
inactive: Potency [1] | Potency [2] | outcome [3] | Potency [4] | outcome [5] | outcome [6] | Potency [7] | Potency [8] | outcome [9] | Potency [10] | Potency [12] | Potency [13]
active: Potency [14] 15.5 µM

CC(=O)[C@]1(O)Cc2c(O)c3c(c(O)c2[C@@H](O[C@H]2C[C@H](N)[C@H](O)[C@H](C)O2)C1)C(=O)c1ccccc1C3=O
inactive: outcome [3] | outcome [5] | outcome [6] | Potency [8] | outcome [9] | Potency [11] | Potency [13] | Potency (Papain (Carica papaya))
active: Potency [1] 1 µM | Potency [2] 5.28 µM | Potency [15] 2.08 µM | Potency [7] 2 µM | Potency [14] 17.4 µM

NS(=O)(=O)c1cc2c(cc1Cl)NC(C1CC3C=CC1C3)NS2(=O)=O (centres undefined)
inactive: Potency [1] | Potency [2] | outcome [3] | Potency [4] | outcome [5] | outcome [6] | Potency [7] | Potency [8] | outcome [9] | Potency [10] | Potency [11] | Potency [12] | Potency (Papain (Carica papaya))

CCCCNc1ccc(C(=O)OCCN(C)C)cc1
inactive: Potency [1] | Potency [2] | outcome [3] | Potency [4] | outcome [5] | outcome [6] | Potency [8] | outcome [9] | Potency [10] | Potency [16] | max response [17] 13.7% and 3.85% and 11.6% | Potency [11] | Potency [12] | Potency (Papain (Carica papaya))

CN1C[C@H](C(=O)N[C@]2(C)O[C@@]3(O)[C@@H]4CCCN4C(=O)[C@H](Cc4ccccc4)N3C2=O)C[C@@H]2c3cccc4[nH]cc(c34)C[C@H]21
inactive: Potency [1] | Potency [2] | outcome [3] | Potency [4] | outcome [5] | outcome [6] | Potency [7] | Potency [8] | Potency [10] | Potency [16] | Potency (Papain (Carica papaya))

CC(=O)Nc1nnc(S(N)(=O)=O)s1
inactive: Potency [1] | Potency [2] | outcome [3] | Potency [4] | outcome [5] | outcome [6] | Potency [7] | Potency [8] | outcome [9] | Potency [10] | Potency [11] | Potency [12] | Potency [14] | outcome [18] | Potency [13] | Potency (Papain (Carica papaya))

NC(=O)N1c2ccccc2C=Cc2ccccc21
inactive: Potency [1] | Potency [2] | outcome [3] | Potency [4] | outcome [5] | outcome [6] | Potency [7] | Potency [8] | outcome [9] | Potency [10] | Potency [11] | Potency [12] | Potency [14] | Potency [13] | Potency (Papain (Carica papaya))

CN1CCN(C2=Nc3ccccc3Oc3ccc(Cl)cc32)CC1
inactive: Potency [1] | Potency [2] | outcome [3] | Potency [4] | outcome [5] | outcome [6] | Potency [7] | Potency [8] | outcome [9] | Potency [10] | Potency [16] | max response [17] 14.4% | Potency [13] | Potency (Papain (Carica papaya))
active: Potency [14] 3.89 µM

Nc1ncn([C@@H]2O[C@H](CO)[C@@H](O)[C@H]2O)c(=O)n1
inactive: Potency [2] | outcome [3] | Potency [4] | outcome [5] | outcome [6] | Potency [7] | outcome [9] | Potency [10] | Potency [11] | Potency [14] | outcome [18] | Potency [13] | Potency (Papain (Carica papaya))
active: Potency [1] 8.91 µM | Potency [8] 1.12 µM

CCn1nc(C(=O)O)c(=O)c2cc3c(cc21)OCO3
inactive: Potency [1] | Potency [2] | outcome [3] | Potency [4] | outcome [5] | outcome [6] | Potency [7] | Potency [8] | outcome [9] | Potency [10] | Potency [12] | Potency (Papain (Carica papaya))

CNCCCN1c2ccccc2CCc2ccccc21
inactive: Potency [1] | Potency [2] | outcome [3] | Potency [4] | outcome [5] | outcome [6] | Potency [7] | Potency [8] | outcome [9] | Potency [10] | Potency [13] | Potency (Papain (Carica papaya))

CN(C(=O)CCCOc1ccc2[nH]c(=O)ccc2c1)C1CCCCC1
active: Potency [13] 13.8 µM
inactive: Potency [1] | Potency [2] | outcome [3] | Potency [4] | outcome [5] | outcome [6] | Potency [7] | Potency [8] | outcome [9] | Potency [10] | Potency [11] | Potency [12] | Potency [14] | Potency (Papain (Carica papaya))
